Several values for one entry are separate records, joined by “and”; a condition that tells them apart may be missing. Equal values may be shown once. Records with an inconclusive call do not appear. A call without a number means that no potency is given here. Some compounds were tested as several samples or in several runs, with calls that do not always agree. Activity calls are given as the source filed them. Calls follow the shape of the dose curve; as a rule, active = well fitted cell-killing curve with a large enough effect in the repeat runs; inconclusive = weak or mixed curves, or effect the other way; inactive = flat fitted curve, though single readings scatter.
Also: nearly all actives have a fitted effect of over 50% in size.
Potency is read from the fitted curve at half-maximal effect.

The first assay can be described thus: qHTS assay to identify small molecule HDAC inhibitors - cell viability counter screen (AID 1259365). The conditions noted are these: HCT-116 viability, CellTiter-Glo ATP luminescence, 2 h; series mostly up to 92.4 µM. The essentials:
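Wild-type HCT-116 cells, 1,500/well, cultured overnight, then compound-treated 2 h at 37 C. Viability measured as ATP luminescence with CellTiter-Glo after 30 min at room temperature.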
For `O=C(O)CCl`, the Potency entry is “inactive”.

For `C=CCOC(Cn1ccnc1)c1ccc(Cl)cc1Cl` (centres undefined), the Potency entry was “inactive”.

Turning to `CC(=O)O`, the Potency result is “inactive”.

Turning to `CCC[N+]1(C)CCCC1`, the Potency entry was “inactive”.

As for `CCCCCC[n+]1ccccc1`, the Potency result is “inactive”.

`CCCC[N+]1(C)CCCCC1`: the Potency result was “inactive”.

As to `COCC(=O)N(c1c(C)cccc1C)C(C)C(=O)OC` (centres undefined), the Potency result is “inactive”.

As for `Nc1ccccc1`, the Potency result is “inactive”.

Turning to `O=S(=O)(O)O`, the Potency entry is “inactive”.

As for `C1CCC(NC2CCCCC2)CC1`, the Potency result was “inactive”.

On to `CCCn1cc[n+](C)c1`, for which the Potency result was “inactive”.

For the compound `O=C(O)C(Cl)(Cl)Cl`, the Potency entry was “inactive”.

Regarding `COP(=O)(OC)C(O)C(Cl)(Cl)Cl` (centres undefined), the Potency result was “inactive”.

In the case of `CN(C)[C@@H]1C(=O)C(C(N)=O)=C(O)[C@@]2(O)C(=O)C3=C(O)c4c(O)cccc4[C@@](C)(O)[C@H]3[C@H](O)[C@@H]12`, the Potency entry is “inactive”.

Regarding `O=C(O)C(Cl)Cl`, the Potency result was “inactive”.

`CCOP(=S)(OCC)Oc1ccc2c(C)c(Cl)c(=O)oc2c1`: the Potency entry was “inactive”.

Turning to `CC[n+]1ccccc1`, the Potency result is “inactive”.

Turning to `COP(=O)(OC)OC=C(Cl)Cl`, the Potency result is “inactive”.

Consider `CCCCn1cc[n+](C)c1C`, for which the Potency entry was “inactive”.

For `CC(=O)[O][Hg][c]1ccccc1`, the Potency is 3.82 µM (active) and 6.11 µM (active) and 16.8 µM (active).

As for `CCCCCCCCCCn1cc[n+](C)c1`, the Potency result was “inactive”.

Turning to `O=C(O)COc1ccc(Cl)cc1Cl`, the Potency result was “inactive”.

For `CC[N+](CC)(CC)CC`, the Potency result was “inactive”.

In the case of `CCCCn1cc[n+](C)c1`, the Potency result was “inactive”.

Regarding `C[C@]12CCC(=O)C=C1CC[C@@H]1[C@@H]2CC[C@]2(C)C(=O)CC[C@@H]12`, the Potency entry was “inactive”.

On to `Cc1cc(Cl)ccc1OCC(=O)O`, for which the Potency entry was “inactive”.

Consider `O=c1[nH]c(=O)n(Cl)c(=O)n1Cl`, for which the Potency result is “inactive”.

For the compound `CCn1cc[n+](C)c1C`, the Potency result was “inactive”.

In the case of `O=P1(N(CCCl)CCCl)NCCCO1` (centres undefined), the Potency result is “inactive”.

Regarding `OCCOc1ccccc1`, the Potency result was “inactive”.

Regarding `CCNc1nc(Cl)nc(NCC)n1`, the Potency entry is “inactive”.

For `CC(Cl)(Cl)C(=O)O`, the Potency entry was “inactive”.

A short description of the next assay: qHTS assay to identify small molecule agonists of the sonic hedgehog signaling (Shh) pathway - cell viability counter screen (AID 1259366). The conditions noted are these: NIH/3T3 Gli1-Luc viability, CellTiter-Fluor, 24 h; series mostly up to 92.4 µM. The essentials:
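NIH/3T3-derived Gli1-Luc reporter cells, 2,000 per well, received compound after 4 h and were treated about 23 h at 37C. Viability measured in the same wells by CellTiter-Fluor fluorescence after 1 h.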
A general note: qHTS replaces the single test concentration by a dilution series.
Consider `O=C(O)CCl`, for which the Potency entry is “inactive”.

With `C=CCOC(Cn1ccnc1)c1ccc(Cl)cc1Cl` (centres undefined), the Potency entry is “inactive”.

`CC(=O)O`: the Potency entry is “inactive”.

As to `CCC[N+]1(C)CCCC1`, the Potency result is “inactive”.

As to `CCCCCC[n+]1ccccc1`, the Potency entry was “inactive”.

As to `CCCC[N+]1(C)CCCCC1`, the Potency entry was “inactive”.

Regarding `COCC(=O)N(c1c(C)cccc1C)C(C)C(=O)OC` (centres undefined), the Potency entry is “inactive”.

For the compound `Nc1ccccc1`, the Potency entry was “inactive”.

As for `O=S(=O)(O)O`, the Potency result was “inactive”.

Take `C1CCC(NC2CCCCC2)CC1`: the Potency entry was “inactive”.

Consider `CCCn1cc[n+](C)c1`, for which the Potency result was “inactive”.

With `O=C(O)C(Cl)(Cl)Cl`, the Potency entry was “inactive”.

With `COP(=O)(OC)C(O)C(Cl)(Cl)Cl` (centres undefined), the Potency result is “inactive”.

In the case of `CN(C)[C@@H]1C(=O)C(C(N)=O)=C(O)[C@@]2(O)C(=O)C3=C(O)c4c(O)cccc4[C@@](C)(O)[C@H]3[C@H](O)[C@@H]12`, the Potency result is “inactive”.

Turning to `O=C(O)C(Cl)Cl`, the Potency entry was “inactive”.

With `CCOP(=S)(OCC)Oc1ccc2c(C)c(Cl)c(=O)oc2c1`, the Potency result was “inactive”.

For the compound `CC[n+]1ccccc1`, the Potency result was “inactive”.

On to `COP(=O)(OC)OC=C(Cl)Cl`, for which the Potency entry is “inactive”.

As to `CCCCn1cc[n+](C)c1C`, the Potency entry is “inactive”.

On to `CC(=O)[O][Hg][c]1ccccc1`, for which the Potency is 606 nM (active) and 1.37 µM (active) and 1.5 µM (active).

In the case of `CCCCCCCCCCn1cc[n+](C)c1`, the Potency result is “inactive”.

Turning to `O=C(O)COc1ccc(Cl)cc1Cl`, the Potency entry was “inactive”.

As for `CC[N+](CC)(CC)CC`, the Potency result was “inactive”.

In the case of `CCCCn1cc[n+](C)c1`, the Potency result was “inactive”.

`C[C@]12CCC(=O)C=C1CC[C@@H]1[C@@H]2CC[C@]2(C)C(=O)CC[C@@H]12`: the Potency entry is “inactive”.

Consider `Cc1cc(Cl)ccc1OCC(=O)O`, for which the Potency result was “inactive”.

As for `O=c1[nH]c(=O)n(Cl)c(=O)n1Cl`, the Potency result was “inactive”.

For the compound `CCn1cc[n+](C)c1C`, the Potency result is “inactive”.

Regarding `O=P1(N(CCCl)CCCl)NCCCO1` (centres undefined), the Potency entry was “inactive”.

As for `OCCOc1ccccc1`, the Potency entry was “inactive”.

Turning to `CCNc1nc(Cl)nc(NCC)n1`, the Potency entry is “inactive”.

For `CC(Cl)(Cl)C(=O)O`, the Potency entry was “inactive”.

Values taken from PubChem BioAssay (Tox21).
